Source: PubChem
Hits are enriched below; roughly 2.4% of the tested compounds scored in any of these assays.
M1 ag: activates human CHRM1 receptor. P11229. CHO-K1 hM1, Fluo-8 calcium fluorescence, agonist mode; 0% DMSO, 100% acetylcholine EC100. activation, % at 3 µM. 360,000 tested, 0.33% active. AID 588814;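 active = activation above the run's mean compound activation plus 3 SD, cut at about 16% in these data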;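 note: peak over basal fluorescence ratio within a 140 s kinetic read after compound addition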
Target sequence (P11229 whole entry, looked up): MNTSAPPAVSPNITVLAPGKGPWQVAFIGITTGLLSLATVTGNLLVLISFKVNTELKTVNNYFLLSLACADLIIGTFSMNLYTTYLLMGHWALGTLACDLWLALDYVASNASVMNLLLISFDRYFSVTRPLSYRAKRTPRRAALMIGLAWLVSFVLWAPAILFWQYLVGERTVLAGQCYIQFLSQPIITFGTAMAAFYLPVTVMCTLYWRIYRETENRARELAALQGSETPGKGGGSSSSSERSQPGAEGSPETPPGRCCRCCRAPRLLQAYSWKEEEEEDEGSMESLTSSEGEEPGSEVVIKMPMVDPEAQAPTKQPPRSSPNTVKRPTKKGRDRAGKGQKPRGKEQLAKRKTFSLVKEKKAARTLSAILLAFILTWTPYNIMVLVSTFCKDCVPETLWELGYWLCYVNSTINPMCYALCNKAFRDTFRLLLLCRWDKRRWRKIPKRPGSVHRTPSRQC
CHRM1 antagonist: human CHRM1 antagonism; CHO-K1 hM1, Fluo-8 calcium fluorescence, ACh EC80 antagonist; 360,000 tested, 1.3% active; inhibition, % at 3 µM;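 active = percent inhibition above its own plate's cutoff, namely the mean of that plate's compound wells plus 3 SD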;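 note: peak over basal fluorescence ratio during 140 s after agonist addition; 0% = ACh EC80 plus DMSO and 100% = DMSO alone without agonist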
CHO-K1 Ca PAM: counter-screen for M1 PAMs: effect in parental CHO-K1 cells. ATP EC20, Fluo-8 calcium fluorescence; 0% at ATP EC20, 100% at ATP max. activation, % at 3 µM. 360,000 tested, 0.02% active. AID 602247;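 active = activation above the run cutoff, the mean activation of all test compounds plus 3 SD, cut at about 40% in these data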;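 note: peak over basal fluorescence ratio in a 140 s read after ATP addition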
CHRM1 PAM: human CHRM1 positive allosteric modulation. P11229. CHO-K1 hM1, Fluo-8 calcium fluorescence, ACh EC20; 0% = ACh EC20, 100% = maximal ACh. AID 588819. 360,000 tested, 0.088% active. activation, % at 3 µM; in the data active = activation above about 19%, passing the limit was not always enough
CHO-K1 Ca antag: nonselective inhibitor or artifact in parental CHO-K1 cells; 360,000 tested, 0.6% active; ATP-induced calcium, Fluo-8 fluorescence; inhibition, % at 3 µM;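 active = inhibition above a per-plate cutoff, the plate's mean sample inhibition plus 3 SD, cut at about 24% in these data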;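 note: 0% = DMSO plus EC80 ATP and 100% = DMSO alone without ATP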
CHO-K1 Ca ag: M1 agonist counterscreen hit in parental CHO-K1 cells. Fluo-8 calcium fluorescence; scaled to maximal ATP response, vehicle zero. activation, % at 3 µM. 360,000 tested, 0.48% active. AID 602248; in the data active = activation above about 15%;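 note: untransfected CHO-K1 host cells lacking M1 receptor as counterscreen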
* = called active by the depositor; ! = not active in a repeat.

SMILES	M1 ag	CHRM1 antagonist	CHO-K1 Ca PAM	CHRM1 PAM	CHO-K1 Ca antag	CHO-K1 Ca ag
O=C(COC(=O)c1cc([N+](=O)[O-])ccc1NCCO)Nc1cccc(S(=O)(=O)N2CCCC2)c1	-7	40*	2	-19	9	0
c1ccc(COc2ccc(CNCc3cccs3)cc2)cc1	-5	41*	22	-23	-7	12
COC(=O)c1ccc(/C=N\NC(=O)CC(=O)NCCc2ccccc2)cc1	-7	-2	2	7	15	17*
COCCNc1nc(NCc2ccccc2)nc2ccsc12	79*	100*	-16	-33	95*	77*
COc1cc(C2C(C#N)=C(N)N(Nc3ccccc3)C3=C2C(=O)CC(C)(C)C3)ccc1OCc1ccccc1 (configuration not stated)	-3	3	5	4	-3	2
O=C(c1cc2nc(-c3ccccc3)cc(-c3ccccc3)n2n1)N1CCCC1	-7	11	18	-4	2	16*
Cc1ccc(NCc2nc(SCC(=O)Nc3ccccc3)n[nH]2)cc1	-3	7	-18	-3	17	0
Cc1ccc(-c2c(C(=O)N/N=C/c3ccoc3)nnn2-c2nonc2N)cc1	4	-9	-22	12	-6	0
CN(CC(=O)Nc1ccc(F)c(F)c1F)C(=O)C1(c2ccccc2)CC1	-2	-8	7	3	24*	2
O=[N+]([O-])c1ccc(/C=N/Nc2nc(NCc3ccccc3)nc(N3CCOCC3)n2)cc1	-4	1	16	1	-17	0
Cc1cc2nc(SCCOC(=O)Nc3ccccc3)nc(C)c2cc1C	-7	1	15	-6	-7	0
Cc1ccc(S(=O)(=O)NNC(=O)C2CCN(Cc3ccccc3)CC2)cc1	-5	80*	17	-21	-19	0
CCCCN(CC)CCCNC(=O)CN1C(=O)CSc2ccc(S(=O)(=O)N3CCOCC3)cc21	-16	0	-7	-5	0	0
COC(=O)c1ccccc1Oc1cnc2ccccc2n1	-9	-8	-8	4	-7	1
CN1CCN(CCC(=O)N2c3ccccc3Sc3ccc(Cl)cc32)CC1	-7	57*	-5	-27	6	0
O=c1[nH]c2cc(Cl)c(Cl)cc2o1	5	-15	5	7	-5	4
COc1cc(/C=C2/SC(=S)N(Cc3ccccc3)C2=O)cc(Cl)c1O	25*	23	-19	-4	3	6
COc1ccccc1NC(=O)c1nn(C)c(C(=O)Nc2ccccc2OC)c1[N+](=O)[O-]	-2	3	5	-1	-9	2
O=C1CCCN1c1ccc([N+](=O)[O-])cc1	0	-8	-12	6	29*	0
CC1CCCCN1CC(=O)NC(c1ccccc1)c1ccccc1 (configuration not stated)	-16	60*	13	-38	-2	0
CC1CCCN(S(=O)(=O)c2ccc(C(=O)Nc3nnc(-c4ccccn4)o3)cc2)C1 (configuration not stated)	-4	0	-9	0	18	0
S=C(NCCC(c1ccccc1)c1ccccc1)Nc1cccc(Cl)c1	0	7	-4	-7	26*	6
CC(NC(=O)c1ccco1)C(c1cccs1)N1CCN(c2ccc(F)cc2)CC1 (configuration not stated)	-9	51*	14	-18	-5	3
CNc1nc(Oc2ccccc2C(=O)OC)nc(SC)n1	-5	13	-8	-6	30*	-1
CCN(CC)c1ccc(/C=C(/C#N)C(=O)NCc2ccccc2)o1	16*	9	2	-2	12	27*
SMILES	M1 ag	CHRM1 antagonist	CHO-K1 Ca PAM	CHRM1 PAM	CHO-K1 Ca antag	CHO-K1 Ca ag
COc1cccc(NC(=O)Nc2cccs2)c1	1	-3	6	1	3	4
COc1ccc(CCn2nnnc2CN2CCN(C(=O)c3ccco3)CC2)cc1OC	-10	-5	-15	9	24*	14
CCCCc1cc(O)c(CCCC)c(O)c1	55*	51*	-9	-16	48*	47*
CCC(C)(C)n1nnnc1C(c1cc(OC)ccc1OC)N1CCN(Cc2ccccc2)CC1 (configuration not stated)	-5	-14	27	14	-9	1
CCC1=NC(c2ccc(Br)cc2)N(O)C1(C)C (configuration not stated)	-9	-7	-17	8	13	0
N#Cc1ccc(-c2cccc3nccn23)cc1	-6	-10	13	-2	-12	0
Cn1c(CC(=O)Nc2cccc(Cl)c2Cl)nnc1SCC(=O)NC1=NCCS1	-5	-6	-2	4	-15	1
C[N+]1(CC2COC3(CCCCC3)O2)CCCC1 (configuration not stated)	-8	13	1	-15	-2	0
N#Cc1c(N2CCN(c3ccc(F)cc3)CC2)nc(N)c2c(N)nc3c(c12)CC(=O)N3C1CC1	0	31*	7	-8	4	6
Cc1ccc([N+](=O)[O-])c(OCCN2C(=O)NC(C)(C)C2=O)c1	-4	-13	-5	8	-1	0
COC(=O)C1=C(C)N(Cc2ccccc2)C(=NCCN2CCOCC2)N[C@H]1CCc1ccccc1	-12	-7	14	9	-15	1
c1ccc(-c2nnc(N3CCN(c4ccccc4)CC3)nc2-c2ccccc2)cc1	-2	-17	6	14	2	0
Cc1cc(NC(=O)CS(=O)(=O)c2cn(Cc3cccc(C(F)(F)F)c3)c3ccccc23)no1	18*	-8	4	7	-5	4
O=C(Nc1nnc(SCc2ccccc2F)s1)C1=COCCO1	-4	8	-8	-7	10	17*
CNC(=O)CSc1nnc(-c2ccco2)n1-c1ccccc1OC	4	-25	11	25*	-9	0
COc1ccc(CCC(C)Nc2ccccc2F)cc1 (configuration not stated)	-5	6	17	-4	-13	0
CCOC(=O)C(Cc1ccc(NC(=O)/C(=C/c2ccc(OC(C)=O)cc2)NC(C)=O)cc1)N1C(=O)c2ccccc2C1=O (configuration not stated)	-2	27*	7	-7	8	4
CCOc1ccc(NC(=O)c2cc3cc4ccc(OC)cc4nc3o2)cc1	-2	-3	11	6	-17	1
